Measurements: PubChem BioAssay (EPA / NIEHS)
Records with an inconclusive call do not appear. Active and inactive are the calls of the source. Rule for the calls: active = hit-call score of the fitted dose curve at least 0.9, where 1 is the maximum; inconclusive = response in the unintended direction; inactive = score below 0.9.

How the values were obtained:
[1] = molecular target: rat Glutamate, NMDA Agonist Site (GluNMDA), Grin1 (gene 24408) (UniProt P35439); assay: NVS_LGIC_rGluNMDA_Agonist: NovaScreen (NVS) Ligand-Gated Ion Channel Assay for rat Glutamate, NMDA Agonist Site (GluNMDA) (AID 2283327)
Procedure, shortened: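 Rat forebrain membranes, radioligand binding in the agonist-site protocol; 1 h after dosing; filter-based scintillation counting. Single-concentration duplicate screen at 25 uM, then concentration-response up to 50 uM for actives; gain-of-signal vs DMSO.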

[2] = molecular target: rat Thyrotropin Releasing Hormone Receptor (TRH), Trhr (gene 25570) (UniProt Q01717); assay: NVS_GPCR_rTRH: NovaScreen (NVS) G Protein-Coupled Receptor Assay for rat Thyrotropin Releasing Hormone Receptor (TRH) (AID 2283329);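 note: hit means lower bound tracer signal versus DMSO baseline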
Procedure, shortened: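 Cell-free radioligand binding on rat forebrain membranes; bound tracer measured by filter-based scintillation counting 4 hours after dosing. Loss of signal versus DMSO baseline indicates displacement; primary screen at 25 uM in duplicate, actives then run in concentration series.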

[3] = molecular target: human Androgen Receptor (AR), AR (gene 367) (UniProt P10275); assay: NVS_NR_hAR: NovaScreen (NVS) Nuclear Receptor Binding Assay for human Androgen Receptor (AR) (AID 2283332)
Procedure, shortened: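 Actives from a duplicate 25 uM single-point screen went on to concentration series. Read-out after 20 h was scintillation counting of displaced radioligand in LnCAP extract, with DMSO as baseline.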

Chain of human Androgen Receptor (AR), AR (gene 367) (P10275 whole entry, looked up): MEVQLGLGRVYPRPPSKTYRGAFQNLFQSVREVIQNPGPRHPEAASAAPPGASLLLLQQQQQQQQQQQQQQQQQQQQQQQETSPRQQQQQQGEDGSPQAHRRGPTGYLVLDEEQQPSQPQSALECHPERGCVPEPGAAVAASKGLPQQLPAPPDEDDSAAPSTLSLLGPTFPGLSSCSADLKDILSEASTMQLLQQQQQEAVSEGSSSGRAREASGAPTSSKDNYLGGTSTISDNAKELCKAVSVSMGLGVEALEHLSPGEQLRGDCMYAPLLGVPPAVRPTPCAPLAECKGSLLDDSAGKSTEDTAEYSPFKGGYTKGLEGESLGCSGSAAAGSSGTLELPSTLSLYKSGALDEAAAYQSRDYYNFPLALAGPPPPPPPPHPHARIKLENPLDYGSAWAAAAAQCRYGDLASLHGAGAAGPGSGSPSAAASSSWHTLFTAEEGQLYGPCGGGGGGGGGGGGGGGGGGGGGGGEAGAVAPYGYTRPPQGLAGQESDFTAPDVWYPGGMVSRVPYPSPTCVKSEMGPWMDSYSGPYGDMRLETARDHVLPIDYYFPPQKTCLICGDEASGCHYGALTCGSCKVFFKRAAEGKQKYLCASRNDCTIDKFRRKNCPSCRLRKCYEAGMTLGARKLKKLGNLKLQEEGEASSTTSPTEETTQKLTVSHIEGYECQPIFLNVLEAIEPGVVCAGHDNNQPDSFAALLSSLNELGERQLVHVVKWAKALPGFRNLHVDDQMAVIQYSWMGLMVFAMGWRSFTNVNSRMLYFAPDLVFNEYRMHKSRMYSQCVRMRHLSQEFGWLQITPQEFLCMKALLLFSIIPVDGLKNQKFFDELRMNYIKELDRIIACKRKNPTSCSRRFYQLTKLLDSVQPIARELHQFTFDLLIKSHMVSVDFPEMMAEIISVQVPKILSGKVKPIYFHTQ
Chain of rat Thyrotropin Releasing Hormone Receptor (TRH), Trhr (gene 25570) (Q01717 whole entry, looked up): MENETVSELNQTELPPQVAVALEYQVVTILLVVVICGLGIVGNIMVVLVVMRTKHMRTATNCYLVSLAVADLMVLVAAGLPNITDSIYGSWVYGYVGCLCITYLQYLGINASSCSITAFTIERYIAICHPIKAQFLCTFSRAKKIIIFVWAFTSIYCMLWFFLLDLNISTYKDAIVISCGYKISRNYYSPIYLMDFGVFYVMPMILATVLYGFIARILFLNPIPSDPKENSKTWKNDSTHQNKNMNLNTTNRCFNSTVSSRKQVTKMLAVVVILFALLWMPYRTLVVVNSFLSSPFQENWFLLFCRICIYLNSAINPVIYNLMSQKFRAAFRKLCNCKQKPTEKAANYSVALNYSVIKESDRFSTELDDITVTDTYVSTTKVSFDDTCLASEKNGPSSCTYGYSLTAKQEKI

## CCCCCCCCCC
[1]
  outcome: inactive

## CCn1nc(C)c2c1C(=O)NCC(c1ccc(O)cc1)=N2
[1]
  outcome: inactive

## OCC(CO)(CO)CO
[2]
  outcome: inactive

## C=CCc1cc(S(=O)(=O)c2ccc(O)c(CC=C)c2)ccc1O
[3]
  AC50: 6.16 µM (active)
